Test results: PubChem BioAssay (NCATS)
Inconclusive results are not listed. Calls of active or inactive are those of the source. Calls follow the shape of the dose curve; as a rule, active = well fitted inhibition curve with a large enough effect; inconclusive = small, poorly fitted or top-dose-only effect; inactive = flat fitted curve, though single readings scatter.

Legend:
[1] = qHTS profiling for inhibitors of Plasmodium falciparum proliferation (AID 504749); also: nearly all actives have a fitted effect of over 60% in size;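 as to activity, negative = inhibition: 0% = DMSO vehicle and full inhibition = artemisinin control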; conditions: P. falciparum in erythrocytes, SYBR Green DNA, 72 h, at 28.7 µM (top of the series)
Method in brief: (§1)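 Each compound contacts P. falciparum-infected red blood cells for 72 h at 37 C; lysis buffer (Tris, EDTA, saponin, Triton X, SYBR Green I) is added and fluorescence measured next morning; values normalized to controls.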

3D7 = experiment: as above; conditions: P. falciparum in erythrocytes, SYBR Green DNA, 72 h; series mostly up to 28.7 µM
Method in brief: as §1

7G8 = experiment: as above; conditions: P. falciparum in erythrocytes, SYBR Green DNA, 72 h; series mostly up to 28.7 µM
Method in brief: as §1

AA1029 = experiment: as above; conditions: P. falciparum in erythrocytes, SYBR Green DNA, 72 h; series mostly up to 28.7 µM
Method in brief: as §1

AS120 = experiment: as above; conditions: P. falciparum in erythrocytes, SYBR Green DNA, 72 h; series mostly up to 28.7 µM
Method in brief: as §1

ATS189 = experiment: as above; conditions: P. falciparum in erythrocytes, SYBR Green DNA, 72 h; series mostly up to 28.7 µM
Method in brief: as §1

ATS95 = experiment: as above; conditions: P. falciparum in erythrocytes, SYBR Green DNA, 72 h; series mostly up to 28.7 µM
Method in brief: as §1

C2A = experiment: as above; conditions: P. falciparum in erythrocytes, SYBR Green DNA, 72 h; series mostly up to 28.7 µM
Method in brief: as §1

CP185 = experiment: as above; conditions: P. falciparum in erythrocytes, SYBR Green DNA, 72 h; series mostly up to 28.7 µM
Method in brief: as §1

CP191 = experiment: as above; conditions: P. falciparum in erythrocytes, SYBR Green DNA, 72 h; series mostly up to 28.7 µM
Method in brief: as §1

CP192 = experiment: as above; conditions: P. falciparum in erythrocytes, SYBR Green DNA, 72 h; series mostly up to 28.7 µM
Method in brief: as §1

CP194 = experiment: as above; conditions: P. falciparum in erythrocytes, SYBR Green DNA, 72 h; series mostly up to 28.7 µM
Method in brief: as §1

CP201 = experiment: as above; conditions: P. falciparum in erythrocytes, SYBR Green DNA, 72 h; series mostly up to 28.7 µM
Method in brief: as §1

CP203 = experiment: as above; conditions: P. falciparum in erythrocytes, SYBR Green DNA, 72 h; series mostly up to 28.7 µM
Method in brief: as §1

CP211 = experiment: as above; conditions: P. falciparum in erythrocytes, SYBR Green DNA, 72 h; series mostly up to 28.7 µM
Method in brief: as §1

CP215 = experiment: as above; conditions: P. falciparum in erythrocytes, SYBR Green DNA, 72 h; series mostly up to 28.7 µM
Method in brief: as §1

CP217 = experiment: as above; conditions: P. falciparum in erythrocytes, SYBR Green DNA, 72 h; series mostly up to 28.7 µM
Method in brief: as §1

CP237 = experiment: as above; conditions: P. falciparum in erythrocytes, SYBR Green DNA, 72 h; series mostly up to 28.7 µM
Method in brief: as §1

CP238 = experiment: as above; conditions: P. falciparum in erythrocytes, SYBR Green DNA, 72 h; series mostly up to 28.7 µM
Method in brief: as §1

CP247 = experiment: as above; conditions: P. falciparum in erythrocytes, SYBR Green DNA, 72 h; series mostly up to 28.7 µM
Method in brief: as §1
Potency is read from the fitted curve at half-maximal effect.

CCN(CC)CCOc1ccccc1OC
inactive: activity, negative = inhibition ([1]; parasite line A) -4.79% | activity, negative = inhibition ([1]; parasite line B) -3.67% | Potency (3D7) | Potency (7G8) | Potency (AA1029) | Potency (AS120) | Potency (ATS189) | Potency (ATS95) | Potency (C2A) | Potency (CP185) | Potency (CP191) | Potency (CP192) | Potency (CP194) | Potency (CP201) | Potency (CP203) | Potency (CP211) | Potency (CP215) | Potency (CP217) | Potency (CP237) | Potency (CP238) | Potency (CP247)

CCOc1ccc(S(=O)(=O)O)c2cccnc12
inactive: activity, negative = inhibition ([1]; parasite line A) 8.12% | activity, negative = inhibition ([1]; parasite line B) 6.17% | Potency (3D7) | Potency (7G8) | Potency (AA1029) | Potency (AS120) | Potency (ATS189) | Potency (ATS95) | Potency (C2A) | Potency (CP185) | Potency (CP191) | Potency (CP192) | Potency (CP194) | Potency (CP201) | Potency (CP203) | Potency (CP211) | Potency (CP215) | Potency (CP217) | Potency (CP237) | Potency (CP238) | Potency (CP247)

CC(C)CCC[C@@H](C)[C@H]1CC[C@H]2[C@@H]3CC=C4C[C@@H](O)CC[C@]4(C)[C@H]3CC[C@]12C
inactive: activity, negative = inhibition ([1]; parasite line A) 4.96% | activity, negative = inhibition ([1]; parasite line B) -1.65% | Potency (3D7) | Potency (7G8) | Potency (AA1029) | Potency (AS120) | Potency (ATS189) | Potency (ATS95) | Potency (C2A) | Potency (CP185) | Potency (CP191) | Potency (CP192) | Potency (CP194) | Potency (CP201) | Potency (CP203) | Potency (CP211) | Potency (CP215) | Potency (CP217) | Potency (CP237) | Potency (CP238) | Potency (CP247)

CC1CCCCN1CCCOC(=O)c1ccccc1 (configuration not stated)
inactive: activity, negative = inhibition ([1]; parasite line A) 3.84% | activity, negative = inhibition ([1]; parasite line B) 9.27% | Potency (3D7) | Potency (7G8) | Potency (AA1029) | Potency (AS120) | Potency (ATS189) | Potency (ATS95) | Potency (C2A) | Potency (CP185) | Potency (CP191) | Potency (CP192) | Potency (CP194) | Potency (CP201) | Potency (CP203) | Potency (CP211) | Potency (CP215) | Potency (CP217) | Potency (CP237) | Potency (CP238) | Potency (CP247)

O=C(CCCCCCCCCCCCC1CCCC1)Nc1ccc(S(=O)(=O)c2ccc(NC(=O)CCCCCCCCCCCCC3CCCC3)cc2)cc1
inactive: activity, negative = inhibition ([1]; parasite line A) -2.51% | activity, negative = inhibition ([1]; parasite line B) 13.1% | Potency (3D7) | Potency (7G8) | Potency (AA1029) | Potency (AS120) | Potency (ATS189) | Potency (ATS95) | Potency (C2A) | Potency (CP185) | Potency (CP191) | Potency (CP192) | Potency (CP194) | Potency (CP201) | Potency (CP203) | Potency (CP211) | Potency (CP215) | Potency (CP217) | Potency (CP237) | Potency (CP238) | Potency (CP247)

F[Si-2](F)(F)(F)(F)F
inactive: activity, negative = inhibition ([1]; parasite line A) 3.4% | activity, negative = inhibition ([1]; parasite line B) 19.2% | Potency (3D7) | Potency (7G8) | Potency (AA1029) | Potency (AS120) | Potency (ATS189) | Potency (ATS95) | Potency (C2A) | Potency (CP185) | Potency (CP191) | Potency (CP192) | Potency (CP194) | Potency (CP201) | Potency (CP203) | Potency (CP211) | Potency (CP215) | Potency (CP217) | Potency (CP237) | Potency (CP238) | Potency (CP247)

O=C(O)[C@H]1CN(C/C=C/P(=O)(O)O)CCN1
inactive: activity, negative = inhibition ([1]; parasite line A) 5.03% | activity, negative = inhibition ([1]; parasite line B) 6.62% | Potency (3D7) | Potency (7G8) | Potency (AA1029) | Potency (AS120) | Potency (ATS189) | Potency (ATS95) | Potency (C2A) | Potency (CP185) | Potency (CP191) | Potency (CP192) | Potency (CP194) | Potency (CP201) | Potency (CP203) | Potency (CP211) | Potency (CP215) | Potency (CP217) | Potency (CP237) | Potency (CP238) | Potency (CP247)

Cc1cccc(Nc2ncccc2C(=O)O)c1C
inactive: activity, negative = inhibition ([1]; parasite line A) 2.92% | activity, negative = inhibition ([1]; parasite line B) 1.25% | Potency (3D7) | Potency (7G8) | Potency (AA1029) | Potency (AS120) | Potency (ATS189) | Potency (ATS95) | Potency (C2A) | Potency (CP185) | Potency (CP191) | Potency (CP192) | Potency (CP194) | Potency (CP201) | Potency (CP203) | Potency (CP211) | Potency (CP215) | Potency (CP217) | Potency (CP237) | Potency (CP238) | Potency (CP247)

CC(C)(CO)[C@@H](O)C(=O)NCCC(=O)NCCSSCCNC(=O)CCNC(=O)[C@H](O)C(C)(C)CO
inactive: activity, negative = inhibition ([1]; parasite line A) -1% | activity, negative = inhibition ([1]; parasite line B) -2.45% | Potency (3D7) | Potency (7G8) | Potency (AA1029) | Potency (AS120) | Potency (ATS189) | Potency (ATS95) | Potency (C2A) | Potency (CP185) | Potency (CP191) | Potency (CP192) | Potency (CP194) | Potency (CP201) | Potency (CP203) | Potency (CP211) | Potency (CP215) | Potency (CP217) | Potency (CP237) | Potency (CP238) | Potency (CP247)

C(=C\c1ccncc1)/c1ccccc1
active: Potency (7G8) 12.6 µM
inactive: activity, negative = inhibition ([1]; parasite line A) -2.95% | activity, negative = inhibition ([1]; parasite line B) -9.52% | Potency (3D7) | Potency (AA1029) | Potency (AS120) | Potency (ATS189) | Potency (ATS95) | Potency (C2A) | Potency (CP185) | Potency (CP191) | Potency (CP192) | Potency (CP194) | Potency (CP201) | Potency (CP203) | Potency (CP211) | Potency (CP215) | Potency (CP217) | Potency (CP237) | Potency (CP238) | Potency (CP247)

CCCCC(CC)COS(=O)(=O)O (configuration not stated)
inactive: activity, negative = inhibition ([1]; parasite line A) 12.8% | activity, negative = inhibition ([1]; parasite line B) 12.3% | Potency (3D7) | Potency (7G8) | Potency (AA1029) | Potency (AS120) | Potency (ATS189) | Potency (ATS95) | Potency (C2A) | Potency (CP185) | Potency (CP191) | Potency (CP192) | Potency (CP194) | Potency (CP201) | Potency (CP203) | Potency (CP211) | Potency (CP215) | Potency (CP217) | Potency (CP237) | Potency (CP238) | Potency (CP247)

CCCCCCCCCCCC(=O)OCC(O)CO (configuration not stated)
inactive: activity, negative = inhibition ([1]; parasite line A) 0.724% | activity, negative = inhibition ([1]; parasite line B) -1.86% | Potency (3D7) | Potency (7G8) | Potency (AA1029) | Potency (AS120) | Potency (ATS189) | Potency (ATS95) | Potency (C2A) | Potency (CP185) | Potency (CP191) | Potency (CP192) | Potency (CP194) | Potency (CP201) | Potency (CP203) | Potency (CP211) | Potency (CP215) | Potency (CP217) | Potency (CP237) | Potency (CP238) | Potency (CP247)
